# Where two headings read alike, the source gives them in different places.
# What was measured:
# Conditions in all cases: n = 1
# TTK = system: TTK
# TXK = system: TXK
# [1] = system: TYK2(JH1domain-catalytic)
# [2] = system: TYK2(JH2domain-pseudokinase)
# TYRO3 = system: TYRO3
# ULK1 = system: ULK1
# ULK2 = system: ULK2
# ULK3 = system: ULK3
# VEGFR2 = system: T1, VEGFR2
# T1 construct: gene KDR
# VPS34 = system: T2, VPS34
# T2 construct: gene PIK3C3
# [3] = concentration: 1 μM, replicates: in singlicate
# 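Further: KINOMEscan kinase panel screen.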
Structure (SMILES),%Inh (TTK; [3]) [%],%Inh (TXK; [3]) [%],"%Inh [1, 3] [%]","%Inh [2, 3] [%]",%Inh (TYRO3; [3]) [%],%Inh (ULK1; [3]) [%],%Inh (ULK2; [3]) [%],%Inh (ULK3; [3]) [%],%Inh (VEGFR2; [3]) [%],%Inh (VPS34; [3]) [%],%Inh (TTK; 1 µM) [%],%Inh (TXK; 1 µM) [%],%Inh ([1]; 1 µM) [%],%Inh ([2]; 1 µM) [%],%Inh (TYRO3; 1 µM) [%],%Inh (ULK1; 1 µM) [%],%Inh (ULK2; 1 µM) [%],%Inh (ULK3; 1 µM) [%],%Inh (VEGFR2; 1 µM) [%],%Inh (VPS34; 1 µM) [%]
COC(=O)c1c(-c2ccccc2)c2cc(C(=O)O)ccc2c(=O)n1Cc1ccccc1,4,0,0,4,7,0,0,0,0,9,–,–,–,–,–,–,–,–,–,–
Clc1cc(Cl)cc(Nc2ccnc(Nc3cc(Cl)cc(Cl)c3)n2)c1 [GSK175726],0,0,0,0,0,0,0,0,12,0,–,–,–,–,–,–,–,–,–,–
O=C(Nc1n[nH]c2cc(-c3cccc(F)c3F)ccc12)C1CC1 [SB-733894],1,0,1,0,0,0,51,4,20,0,–,–,–,–,–,–,–,–,–,–
Cc1ccc(NC(=O)Nc2cccc(C(F)(F)F)c2)cc1 [GSK955403],–,–,–,–,–,–,–,–,–,–,19,38,24,0,16,0,6,0,0,0
O=c1cc(N2CCOCC2)nc2n(Cc3cccc(Cl)c3Cl)ccn12 [GSK2286295],0,19,4,0,0,12,0,0,0,97,–,–,–,–,–,–,–,–,–,–
O=C1NC(=O)C(N2CCc3ccccc32)=C1c1ccccc1Cl [SB-373598],65,28,0,0,0,61,6,39,2,16,–,–,–,–,–,–,–,–,–,–
CCCc1ccc(S(=O)(=O)NC2CCN(c3ccnc(Nc4ccc(F)cc4)n3)C2)cc1 (stereo not drawn) [GSK1379715],0,73,26,30,0,16,0,4,0,0,–,–,–,–,–,–,–,–,–,–
C[C@@H]1CCCCN1c1cc(-c2ccc3c(N)n[nH]c3c2)nc(N)n1 [GSK2258759],0,0,0,3,0,0,0,0,0,0,–,–,–,–,–,–,–,–,–,–
Fc1cc(Cl)ccc1Nc1ccnc2cc(-c3ccc(CN4CCCCC4)o3)ccc12 [GW560116],0,23,27,18,0,0,0,0,6,22,–,–,–,–,–,–,–,–,–,–

# Source: paper PMC5540273 (PLoS ONE, 2017)
